Test [1] deals with Bile acid receptor (Homo sapiens) (UniProt Q96RI1). Kind of test: qHTS assay for small molecule antagonists of farnesoid X receptor signaling (AID 588526). Further: on the % scale 0 is the no-effect control and ±100 the full control effect. In a few lines: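 Beta-lactamase reporter antagonist mode: HEK293T FXR-UAS-bla cells, titrated compound, CDCA stimulation, 16 h 37 C, CCF4 dye 2 h RT. Data normalized to CDCA 50 uM and DMSO; Hill-fit IC50.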
Test [2] has the same target. Kind of test: qHTS assay for small molecule agonists of farnesoid X receptor signaling (AID 588527).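 Further: series mostly up to about 77 µM; 0% = vehicle basal and 100% = reference agonist.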 The settings on record: HEK293T FXR-UAS-bla, beta-lactamase ratio, 16 h; activation: stronger effect = higher value. In a few lines: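 Quantitative HTS used FXR-UAS-bla HEK293T cells with 16 h compound incubation at 37 C. EC50 values came from concentration-response curves normalized to chenodeoxycholic acid.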
On the technique in general: Quantitative high-throughput screening tests each substance at several concentrations.

In test [3] the target is Peroxisome proliferator-activated receptor delta (Homo sapiens) (UniProt Q03181). Kind of test: qHTS assay for small molecule agonists of peroxisome proliferator-activated receptor delta signaling (AID 588534).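 Further: 0% = DMSO basal wells and 100% = positive control agonist at 10 µM.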 In a few lines:
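Cells carrying a PPAR-delta beta-lactamase reporter were treated with compounds for 18 h at 37 °C in agonist mode. CCF4 fluorescence was read after 2 h; EC50 and efficacy from Hill fits.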

Test [4] in a line: qHTS assay for small molecule antagonists of peroxisome proliferator-activated receptor delta signaling (AID 588535; active means well fitted inhibition curve with a large enough effect in the signal ratio, with a control signal flat, not every such curve was filed as active; the % refers to the signal ratio;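 on max response: cells co-treated with a PPAR-delta agonist as stimulator during compound exposure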). To be noted: HEK293T PPARd-UAS-bla, beta-lactamase FRET ratio, 18 h; 460 nm channel. The gist of the method:
(§1)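 HEK293T PPAR-delta-UAS-bla cells, 4000/well, 2% charcoal/dextran FBS; 5 h 37 C; cpd titration; 18 h 37 C; CCF4 2 h RT; FI 460/530 nm; Hill fit → IC50, efficacy.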

Test [5] deals with Peroxisome proliferator-activated receptor delta (Homo sapiens) (UniProt Q03181). The description is as above. The gist of the method: as §1
For test [6], the target named is Vitamin D3 receptor (Homo sapiens) (UniProt P11473). Kind of test: qHTS assay for small molecule agonists of vitamin D receptor signaling (AID 588543).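 Further: 0% = DMSO basal and 100% = reference agonist control.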 In a few lines: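 Reporter cells (HEK293T, VDR-UAS-bla) were seeded in medium with 2% charcoal-stripped serum and incubated 5 h, then compounds in concentration series were added for 16 h at 37 °C. Stimulation was scaled between DMSO basal and 50 nM 1α,25-dihydroxyvitamin D3.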

For test [7], the target named is Thyroid hormone receptor beta (Homo sapiens) (UniProt P10828). In words: qHTS assay for small molecule agonists of thyroid hormone receptor beta signaling (AID 588545).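 Further: 0% = DMSO only and 100% = 10 nM T3.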 In a few lines:
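Beta-lactamase reporter activity under TR response element control is measured in HEK 293 cells after 18 hrs compound exposure. Signal is ratiometric CCF4 fluorescence, 460/530 nm.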

Test [8] is described as follows: qHTS assay for small molecule antagonists of retinoid X receptor alpha signaling (AID 588546; active means well fitted inhibition curve with a large enough effect in the signal ratio, with a control signal flat, not every such curve was filed as active; the % refers to the signal ratio;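 further: cells stimulated with 9-cis-retinoic acid as agonist; on the % scale 0 is the no-effect control and ±100 the full control effect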). The settings on record: HEK293T RXRa-UAS-bla, beta-lactamase ratio, antagonist mode; measured here: W530 green channel, cytotoxicity proxy. The gist of the method:
(§2)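 Beta-lactamase reporter inhibition, read as CCF4 fluorescence ratio (ex 405, em 460/530 nm) after 2 h at RT. HEK293T UAS-bla cells, 2500/well, were stimulated with 9-cis-RA at 500 or 100 nM final alongside test compound for 18 h at 37 C.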

For test [9], the target named is Retinoic acid receptor RXR-alpha (Homo sapiens) (UniProt P19793). The description is as above. To be noted: HEK293T RXRa-UAS-bla, beta-lactamase ratio, antagonist mode. The gist of the method:
as §2

Test [10] deals with Thyroid hormone receptor beta (Homo sapiens) (UniProt P10828). Kind of test: qHTS assay for small molecule antagonists of thyroid hormone receptor beta signaling (AID 588547; active means well fitted inhibition curve with a large enough effect in the signal ratio, with a control signal flat, not every such curve was filed as active; the % refers to the signal ratio;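 further: cells stimulated with 0.4 nM T3 agonist during compound exposure; series mostly up to about 77 µM; on the % scale 0 is the no-effect control and ±100 the full control effect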). The settings on record: TR-UAS-bla HEK293, beta-lactamase ratio, antagonist mode, 18 h. The gist of the method: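 Inhibition of T3-driven (0.4nM final) beta-lactamase reporter activity was measured over 0.59 nM to 92 uM compound after 18 h at 37 C. The cells were GripTite HEK293 TR-UAS-bla in charcoal/dextran-stripped serum, with CCF4 ratio read-out and IC50 from Hill fits.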

Test [11] in a line: qHTS assay for small molecule activators of the p53 signaling pathway (AID 651743; active means well fitted activation curve with a large enough effect in the signal ratio, not every such curve was filed as active; the % refers to the signal ratio; further: series mostly up to about 92 µM; % of control where 0% means no effect). The settings on record: HCT-116 p53RE-bla, beta-lactamase FRET ratio, 16 h; activation: stronger effect = higher value. In a few lines: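 Read-out is fluorescence intensity from the LiveBLAzer B/G FRET substrate, added for 2 hours at room temperature after HCT-116 p53RE-bla cells had been incubated with compounds for 16 hours at 37 C.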

A short description of test [12]: qHTS assay for environmental chemicals that activate the Aryl hydrocarbon Receptor (AhR) signaling pathway (AID 651777; active means well fitted curve in the direction sought with a large enough effect; an effect the other way counts as inactive or inconclusive; further: % of control where 0% means no effect; nearly all actives have a fitted effect of over 15% in size). To be noted: 1A2-DRE human hepatoma cells, luciferase, 24 h; activation: stronger effect = higher value. In a few lines:
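Luminescence (One-Glo, 30 min, room temperature) reports AhR-driven luciferase in stably transfected human hepatoma cells bearing DRE and CYP1A2 promoter. Cells (1,200/well) were treated with compound for 24 hr at 37 C in qHTS format.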

Test [13] concerns the target Peroxisome proliferator-activated receptor alpha (Homo sapiens) (UniProt Q07869). In words: qHTS assay for small molecule agonists of the peroxisome proliferator-activated receptor alpha (PPARalpha) signaling pathway (AID 651778; active means well fitted curve in the direction sought with a large enough effect; an effect the other way counts as inactive or inconclusive; further: % of control where 0% means no effect). The settings on record: PathHunter PPARalpha complementation, chemiluminescence, 6 h; max response: stronger effect = higher value. In a few lines: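 Chemiluminescence from complemented enzyme reported PPARalpha activation in cells after 6 hr of compound treatment at 37 C. The detection reagent was incubated for 60 min at room temperature, and compounds were scored as agonists.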

Test [14] can be described thus: qHTS assay for small molecule agonists of the antioxidant response element (ARE) signaling pathway measured by Nrf2-dependant transcriptional activity (AID 720636; active means well fitted curve in the direction sought with a large enough effect in the repeat runs; an effect the other way counts as inactive or inconclusive; further: % of control where 0% means no effect). In a few lines: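 Nrf2-dependent transcription read as ONE-Glo luciferase signal from ARE-luc HepG2 reporter cells after 16 hr compound treatment at 37 C, 5% CO2, in assay medium with 1% dialyzed FBS.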

The nature of test [15]: qHTS assay for small molecule agonists of the antioxidant response element (ARE) signaling pathway measured by Nrf2-dependant transcriptional activity - cell viability counter screen (AID 720653; active means well fitted curve in the direction sought with a large enough effect in the repeat runs; an effect the other way counts as inactive or inconclusive; further: on the % scale 0 is the no-effect control and ±100 the full control effect). The settings on record: ARE-bla HepG2 viability, CellTiter-Glo ATP luminescence, 16 h; max response: stronger effect = lower value. The gist of the method: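 Cytotoxicity counter screen: intracellular ATP quantified by CellTiter-Glo luminescence in the same ARE-bla HepG2 plates, after 16 h compound exposure and a 2 h beta-lactamase substrate step.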

Test [16] in a line: qHTS assay for cell viability of HEK293 cells (AID 743288; active means well fitted curve in the direction sought with a large enough effect; an effect the other way counts as inactive or inconclusive; further: on the % scale 0 is the no-effect control and ±100 the full control effect; nearly all actives have a fitted effect of over 50% in size). The settings on record: ATP luminescence (CellTiter-Glo), 18 h; max response: stronger effect = lower value. The gist of the method: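 HEK293 parental, 2,000 cells/well; ≥5 h pre-incubation 37 C; pintool compound addition; 18 h, 37 C; CellTiter-Glo 30 min RT; luminescence read.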
Test [17] in a line: qHTS assay for cell viability of the p53RE-bla HCT-116 cell line (AID 743292; active means well fitted curve in the direction sought with a large enough effect; an effect the other way counts as inactive or inconclusive; further: on the % scale 0 is the no-effect control and ±100 the full control effect; nearly all actives have a fitted effect of over 55% in size). In a few lines: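 ATP-based luminescent viability (CellTiter-Glo, 30 min RT) after 16 h compound treatment at 37 C of p53RE-bla HCT-116 cells, seeded at 4,000 cells/well and rested 5 h before dosing.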
The target of test [18] is Nuclear receptor subfamily 1 group I member 2 (Rattus norvegicus) (UniProt Q9R1A7). Kind of test: qHTS assay for small molecule activators of the rat pregnane X receptor (rPXR) signaling pathway (AID 651751; call rule not given here; further: 0% is about no effect). The settings on record: rPXR reporter cells, luciferase (One-Glo), 24 h.
Test [19] concerns the target Retinoic acid receptor RXR-alpha (Homo sapiens) (UniProt P19793). In words: qHTS assay for small molecule agonists of retinoid X receptor alpha signaling (AID 588544).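 Further: 0% = DMSO basal wells and 100% = reference agonist.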
A short description of test [20]: qHTS assay for small molecule agonists of the antioxidant response element (ARE) signaling pathway (AID 651741; active means well fitted activation curve with a large enough effect in the signal ratio; the % refers to the signal ratio; further: potency means the concentration at half of the fitted maximal effect). The gist of the method: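 Quantitative HTS in HepG2 cells stably expressing an ARE-beta-lactamase reporter; 16 h compound exposure at 37 C, followed by 2 h room-temperature incubation with LiveBLAzer B/G FRET substrate and fluorescence measurement.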

Data on five compounds can be found in PubChem BioAssay (NCATS).

Results filed as inconclusive are left out. The source made the active and inactive calls. Unless noted, the call rests on the fitted dose curve.

Sequence of Retinoic acid receptor RXR-alpha (Homo sapiens) (P19793 whole entry, looked up): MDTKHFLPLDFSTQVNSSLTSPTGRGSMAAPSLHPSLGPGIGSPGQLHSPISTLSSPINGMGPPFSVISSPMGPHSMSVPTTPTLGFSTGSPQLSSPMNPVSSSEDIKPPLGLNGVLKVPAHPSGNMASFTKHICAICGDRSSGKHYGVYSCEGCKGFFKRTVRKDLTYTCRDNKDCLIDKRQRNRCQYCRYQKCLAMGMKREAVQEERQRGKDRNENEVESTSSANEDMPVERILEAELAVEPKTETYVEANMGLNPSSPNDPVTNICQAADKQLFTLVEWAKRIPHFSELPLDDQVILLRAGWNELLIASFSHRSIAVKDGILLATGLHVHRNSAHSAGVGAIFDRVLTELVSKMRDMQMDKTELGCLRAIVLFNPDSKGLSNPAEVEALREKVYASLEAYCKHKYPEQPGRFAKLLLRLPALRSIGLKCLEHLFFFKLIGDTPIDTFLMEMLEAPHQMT
Sequence of Thyroid hormone receptor beta (Homo sapiens) (P10828 whole entry, looked up): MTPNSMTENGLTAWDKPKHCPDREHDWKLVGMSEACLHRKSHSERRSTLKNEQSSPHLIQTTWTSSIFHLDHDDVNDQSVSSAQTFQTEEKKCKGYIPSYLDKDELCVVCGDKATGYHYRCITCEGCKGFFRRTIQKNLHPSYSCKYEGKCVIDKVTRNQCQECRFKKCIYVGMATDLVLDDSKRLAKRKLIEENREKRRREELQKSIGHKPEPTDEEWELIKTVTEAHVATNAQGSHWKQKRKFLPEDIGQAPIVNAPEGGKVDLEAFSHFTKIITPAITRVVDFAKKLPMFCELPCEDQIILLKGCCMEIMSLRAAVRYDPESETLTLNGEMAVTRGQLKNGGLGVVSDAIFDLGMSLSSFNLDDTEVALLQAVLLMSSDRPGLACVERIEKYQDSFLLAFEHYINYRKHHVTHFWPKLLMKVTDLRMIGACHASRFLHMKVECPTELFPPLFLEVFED
Sequence of Peroxisome proliferator-activated receptor delta (Homo sapiens) (Q03181 whole entry, looked up): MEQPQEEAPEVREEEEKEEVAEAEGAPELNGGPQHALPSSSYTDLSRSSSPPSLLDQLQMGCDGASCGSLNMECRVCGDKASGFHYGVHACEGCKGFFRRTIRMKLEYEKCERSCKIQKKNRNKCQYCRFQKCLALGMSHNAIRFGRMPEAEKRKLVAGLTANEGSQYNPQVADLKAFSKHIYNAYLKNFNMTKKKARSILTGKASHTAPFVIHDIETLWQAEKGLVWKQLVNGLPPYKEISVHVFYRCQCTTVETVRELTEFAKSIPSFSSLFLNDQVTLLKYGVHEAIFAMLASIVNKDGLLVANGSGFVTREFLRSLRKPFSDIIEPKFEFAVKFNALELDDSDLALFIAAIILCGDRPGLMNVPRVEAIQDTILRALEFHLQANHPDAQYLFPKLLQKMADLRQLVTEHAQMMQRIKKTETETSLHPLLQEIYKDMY
Sequence of Bile acid receptor (Homo sapiens) (Q96RI1 whole entry, looked up): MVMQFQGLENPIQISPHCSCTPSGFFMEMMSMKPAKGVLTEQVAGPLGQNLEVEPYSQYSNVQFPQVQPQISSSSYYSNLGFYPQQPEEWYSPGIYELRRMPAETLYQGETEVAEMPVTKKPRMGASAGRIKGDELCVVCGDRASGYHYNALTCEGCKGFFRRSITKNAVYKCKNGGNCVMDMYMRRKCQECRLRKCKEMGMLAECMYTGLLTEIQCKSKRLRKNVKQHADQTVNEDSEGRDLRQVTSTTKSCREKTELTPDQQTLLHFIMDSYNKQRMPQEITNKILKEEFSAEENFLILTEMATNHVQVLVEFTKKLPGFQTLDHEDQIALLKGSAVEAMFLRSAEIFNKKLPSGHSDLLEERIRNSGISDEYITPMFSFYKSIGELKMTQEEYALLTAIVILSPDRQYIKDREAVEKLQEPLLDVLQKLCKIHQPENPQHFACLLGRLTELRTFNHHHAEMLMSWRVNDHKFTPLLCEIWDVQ
Sequence of Vitamin D3 receptor (Homo sapiens) (P11473 whole entry, looked up): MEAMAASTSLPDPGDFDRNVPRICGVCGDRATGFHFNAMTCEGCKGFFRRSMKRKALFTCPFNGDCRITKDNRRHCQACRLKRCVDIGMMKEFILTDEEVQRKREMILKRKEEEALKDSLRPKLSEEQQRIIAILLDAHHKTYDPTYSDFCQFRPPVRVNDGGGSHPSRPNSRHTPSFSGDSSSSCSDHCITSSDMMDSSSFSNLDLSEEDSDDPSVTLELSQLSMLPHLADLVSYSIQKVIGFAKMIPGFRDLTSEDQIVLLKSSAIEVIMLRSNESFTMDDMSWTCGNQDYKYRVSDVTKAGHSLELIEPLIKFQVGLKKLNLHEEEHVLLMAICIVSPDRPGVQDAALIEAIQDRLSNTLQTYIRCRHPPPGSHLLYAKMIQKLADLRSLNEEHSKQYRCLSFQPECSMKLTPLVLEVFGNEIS
Sequence of Peroxisome proliferator-activated receptor alpha (Homo sapiens) (Q07869 whole entry, looked up): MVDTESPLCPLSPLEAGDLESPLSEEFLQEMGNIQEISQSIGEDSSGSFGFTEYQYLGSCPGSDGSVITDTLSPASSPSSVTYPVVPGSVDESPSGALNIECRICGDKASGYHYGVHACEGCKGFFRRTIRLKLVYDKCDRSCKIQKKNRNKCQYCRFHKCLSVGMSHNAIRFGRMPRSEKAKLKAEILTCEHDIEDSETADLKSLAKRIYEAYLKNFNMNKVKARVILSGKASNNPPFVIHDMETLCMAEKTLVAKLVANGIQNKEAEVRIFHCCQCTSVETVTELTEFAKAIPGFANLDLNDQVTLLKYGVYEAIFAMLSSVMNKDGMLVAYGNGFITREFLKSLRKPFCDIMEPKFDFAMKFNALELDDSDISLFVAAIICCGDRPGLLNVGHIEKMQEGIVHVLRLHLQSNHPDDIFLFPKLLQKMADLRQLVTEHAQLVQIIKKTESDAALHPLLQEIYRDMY
Sequence of Nuclear receptor subfamily 1 group I member 2 (Rattus norvegicus) (Q9R1A7 whole entry, looked up): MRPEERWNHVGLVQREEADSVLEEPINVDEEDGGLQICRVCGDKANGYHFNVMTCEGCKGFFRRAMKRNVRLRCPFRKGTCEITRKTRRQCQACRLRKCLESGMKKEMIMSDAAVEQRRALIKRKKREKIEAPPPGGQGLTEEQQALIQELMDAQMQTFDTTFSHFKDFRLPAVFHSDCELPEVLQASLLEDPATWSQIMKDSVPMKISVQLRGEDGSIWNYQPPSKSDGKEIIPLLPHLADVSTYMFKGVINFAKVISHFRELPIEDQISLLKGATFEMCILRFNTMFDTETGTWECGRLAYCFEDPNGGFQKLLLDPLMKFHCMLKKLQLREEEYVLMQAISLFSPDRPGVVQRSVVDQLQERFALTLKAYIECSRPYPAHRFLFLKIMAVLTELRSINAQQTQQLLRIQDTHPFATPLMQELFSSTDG

Take `CCC[CH2][Sn]([CH2]CCC)([CH2]CCC)[CH2]CCC`: the Potency result in test [1], in test [5], in test [7], in [14] and in [17] was “inactive” in each case. The values for the activation in test [2], in test [11] and in test [12] were 3.44% (inactive), -3.46% (inactive) and 0.926% (inactive), respectively. Moreover, the outcome in test [3] and in test [6] was inactive. Besides, the max response is 0.148% in test [4]; 6.88% in test [8]; 4.03% (inactive) in test [9]; -1.25% (inactive) in test [13]; 1.93% (inactive) in test [15]; -5.3% (inactive) in [16]. Further, the max response in test [18] was 8.28% (inactive). Moreover, the activity change % (negative = inhibition) in test [10] is -9.45% (inactive).
With `COC(=O)c1ccccc1S(=O)(=O)NC(=O)Nc1nc(C)nc(OC)n1`, the Potency result in [1], in test [5], in test [7] and in test [14] was “inactive” each time. Also, the activation is -2.54% (inactive) in test [2], 6.08% (inactive) in [11] and -1.13% (inactive) in [12]. The max response in [4] was 36.9%; in test [8] it was -10.3%; in [9], 25.6% (inactive); in [13] it was 5.99% (inactive); in test [15], 13.7% (inactive); in test [16] it was 9.36% (inactive). The max response in test [18] was -8.23% (inactive). Besides, in test [6], the result was inactive.
For the compound `COc1cccc(C(=O)NN(C(=O)c2cc(C)cc(C)c2)C(C)(C)C)c1C`, the Potency entry in test [1], in [5], in [19], in test [7], in [14] and in [17] was “inactive” each time. The values for the activation in test [2], in [11] and in [12] were 4% (inactive), -3.69% (inactive) and 1.74% (inactive), respectively. The compound was called inactive in test [3]. For the same compound, the max response was -0.516% in test [4]; -5.99% in test [8]; -0.788% (inactive) in test [9]; 0.438% (inactive) in [13]; 2.48% (inactive) in [15]; -4.45% (inactive) in test [16]. For the same compound, the activity change % (negative = inhibition) in test [10] was -4.61% (inactive).
As to `CC1(C)[C@H](C(=O)O[C@H](C#N)c2cccc(Oc3ccccc3)c2)[C@@H]1/C=C(\Cl)C(F)(F)F`, the Potency result in test [1], in test [5], in [19], in test [7], in test [14] and in test [17] was “inactive” each time. In addition, the result in [3] and in [6] was inactive. The max response in test [4] is -6.46%; in test [8], -6.94%; in [9], -28.2% (inactive); in test [13], -0.66% (inactive); in test [15] it was -24% (inactive); in test [16] it was -15% (inactive). For the same compound, the activity change % (negative = inhibition) in [10] was 3.81% (inactive). For the same compound, the Potency in test [20] is 54.5 µM (active). Moreover, the activation is 1.92% (inactive) in test [11] and 0.227% (inactive) in test [12].
Consider `CCC(CC)Nc1c([N+](=O)[O-])cc(C)c(C)c1[N+](=O)[O-]`, for which the Potency entry in test [1], in [5], in [19], in test [7], in test [14] and in [17] was “inactive” each time. Further, the compound was called inactive in [3] and in test [6]. The max response was -38.2% in test [4], -0.0369% (inactive) in test [13] and -2.98% (inactive) in test [16]. For the same compound, the activity change % (negative = inhibition) in test [10] is -5.09% (inactive). For the same compound, the Potency in [20] is 27.3 µM (active). Moreover, the activation was -0.326% (inactive) in test [11] and 4.64% (inactive) in [12].
